What follows are sequences tested against ZNF653 (assay: pooled miR-30 sensor sort-seq; sequence = guide strand). Conditions: shRNA.
Also: reference of the scale not given here.

For TTCTTCCTCTTGAAGGACTTGC, which sensor-assay potency score (higher = more potent) is on record?
Its sensor-assay potency score (higher = more potent) is -0.65.

TGAAGTTGTACTGCACCTCCGC was tested. Which sensor-assay potency score (higher = more potent) did it give?
The sensor-assay potency score (higher = more potent) was -0.192.

TTGGATAAATAGAACTTCTTGC was tested. Which sensor-assay potency score (higher = more potent) did it give?
Its sensor-assay potency score (higher = more potent) is -0.368.

With TTGGCGTCGCTCCAGCCGCTGC as the sequence, how does the sensor-assay potency score (higher = more potent) read?
The sensor-assay potency score (higher = more potent) was -1.56.

Which sensor-assay potency score (higher = more potent) does the source give for ATAAATAGAACTTCTTGCCACA here?
Its sensor-assay potency score (higher = more potent) is -0.586.

How did the sensor-assay potency score (higher = more potent) turn out when ATGATGGCTGACATGTCGCTGC was run?
The sensor-assay potency score (higher = more potent) was -0.928.

With TAGCAAGCACAGGTCCTCCTTC as the sequence, how does the sensor-assay potency score (higher = more potent) read?
Its sensor-assay potency score (higher = more potent) is -0.219.

TTGTACTGCACCTCCGCAGTGT was tested. Which sensor-assay potency score (higher = more potent) did it give?
Its sensor-assay potency score (higher = more potent) is -0.237.

With TGACATGTCGCTGCCGTCCAGC as the sequence, how does the sensor-assay potency score (higher = more potent) read?
Its sensor-assay potency score (higher = more potent) is -1.21.

Each sequence was assayed against ZNF654 in the same assay as above. Conditions: shRNA.

With TAGGATTTGAGTCTGTCTGAAC as the sequence, how does the sensor-assay potency score (higher = more potent) read?
The sensor-assay potency score (higher = more potent) was -1.01.

How did the sensor-assay potency score (higher = more potent) turn out when TGAGTCTGTCTGAACATCCCAA was run?
Its sensor-assay potency score (higher = more potent) is -0.147.

With TTGTCGCACATTTAAATCGGTT as the sequence, how does the sensor-assay potency score (higher = more potent) read?
Its sensor-assay potency score (higher = more potent) is -1.07.

Which sensor-assay potency score (higher = more potent) does the source give for TTTGCTAGTAGAAACTGGCAGA here?
Its sensor-assay potency score (higher = more potent) is -0.0895.

Which sensor-assay potency score (higher = more potent) does the source give for TTGAGCTGCAGCAATTTGCTGC here?
The sensor-assay potency score (higher = more potent) was 0.117.

For TTGATTTGCTAGTAGAAACTGG, which sensor-assay potency score (higher = more potent) is on record?
The sensor-assay potency score (higher = more potent) was 0.3.

For TAAAGTTTCCTTCTTGATCTGT, which sensor-assay potency score (higher = more potent) is on record?
Its sensor-assay potency score (higher = more potent) is 0.508.

How did the sensor-assay potency score (higher = more potent) turn out when TTCTTGTGGTACAACACTGGGC was run?
Its sensor-assay potency score (higher = more potent) is -0.302.

For TATCTTGATCAGAACAGGCATC, which sensor-assay potency score (higher = more potent) is on record?
The sensor-assay potency score (higher = more potent) was -0.711.

TAAATATCCGGACACAACCAAG was tested. Which sensor-assay potency score (higher = more potent) did it give?
The sensor-assay potency score (higher = more potent) was -1.3.

With TTCTGAACTAAACTGTCTGTTT as the sequence, how does the sensor-assay potency score (higher = more potent) read?
The sensor-assay potency score (higher = more potent) was 0.135.

Which sensor-assay potency score (higher = more potent) does the source give for TTACACATGCAAAACTGCCTTT here?
The sensor-assay potency score (higher = more potent) was 0.225.

The sequences below were run against ZNF674 in the same assay as above. Conditions: shRNA.

TTTACAGAAACAAAGTCTGTGT was tested. Which sensor-assay potency score (higher = more potent) did it give?
The sensor-assay potency score (higher = more potent) was -0.0841.

Which sensor-assay potency score (higher = more potent) does the source give for TTTTACATTCTTGACCACTTTC here?
The sensor-assay potency score (higher = more potent) was -0.602.

Which sensor-assay potency score (higher = more potent) does the source give for TTGACCACTTTCATCCTTCAGT here?
Its sensor-assay potency score (higher = more potent) is 0.00879.

With TACATTCTTGACCACTTTCATC as the sequence, how does the sensor-assay potency score (higher = more potent) read?
The sensor-assay potency score (higher = more potent) was -1.6.

How did the sensor-assay potency score (higher = more potent) turn out when TTGGACATTTGTCACATACAAA was run?
Its sensor-assay potency score (higher = more potent) is -1.79.

How did the sensor-assay potency score (higher = more potent) turn out when TACAGAAACAAAGTCTGTGTTG was run?
Its sensor-assay potency score (higher = more potent) is -0.525.

With TATCTGCTCGTCAACTTCCCAG as the sequence, how does the sensor-assay potency score (higher = more potent) read?
Its sensor-assay potency score (higher = more potent) is -1.05.

Which sensor-assay potency score (higher = more potent) does the source give for TTCTTGACCACTTTCATCCTTC here?
Its sensor-assay potency score (higher = more potent) is 0.42.

Which sensor-assay potency score (higher = more potent) does the source give for TTGATGAGAGTTGACTTCCTAC here?
Its sensor-assay potency score (higher = more potent) is -0.0843.

TTTTACAGAAACAAAGTCTGTG was tested. Which sensor-assay potency score (higher = more potent) did it give?
Its sensor-assay potency score (higher = more potent) is 0.624.

Which sensor-assay potency score (higher = more potent) does the source give for TTCTACATATTTTACATTCTTG here?
The sensor-assay potency score (higher = more potent) was -0.737.

For TTTACTACACTCATAAATGTTC, which sensor-assay potency score (higher = more potent) is on record?
The sensor-assay potency score (higher = more potent) was -0.591.

What follows are sequences tested against ZNF708 in the same assay as above. Conditions: shRNA.

TTTCTAGTAAGAATTATCTTAC was tested. Which sensor-assay potency score (higher = more potent) did it give?
The sensor-assay potency score (higher = more potent) was -0.946.

TTATCTTATGTCTCTTTGCATT was tested. Which sensor-assay potency score (higher = more potent) did it give?
Its sensor-assay potency score (higher = more potent) is -1.42.

With TACTGTGATGTCTTCCAGCTTT as the sequence, how does the sensor-assay potency score (higher = more potent) read?
Its sensor-assay potency score (higher = more potent) is -0.106.

With TTTGTCACACTGAACTATTTTG as the sequence, how does the sensor-assay potency score (higher = more potent) read?
Its sensor-assay potency score (higher = more potent) is -1.74.

With TCTGATATCCACATTTTCCATA as the sequence, how does the sensor-assay potency score (higher = more potent) read?
The sensor-assay potency score (higher = more potent) was -1.12.

TTTCTTGTGATTAGTAAGGTTT was tested. Which sensor-assay potency score (higher = more potent) did it give?
Its sensor-assay potency score (higher = more potent) is -0.453.

For ATGTCTTATCTTATGTCTCTTT, which sensor-assay potency score (higher = more potent) is on record?
Its sensor-assay potency score (higher = more potent) is -1.05.
